# Only some compounds are listed: those with a hit (about 19% of all), similar ones and a draw of the others.
# TGFb inhibitor = inhibitors of TGF-b signaling; HepG2 CAGA-GFP TGF-b/SMAD3 reporter, GFP fluorescence, 18 h; TGF-beta stimulated, 500 pg/mL final; Potency, µM (series often up to 46.1 µM), inactives show at the highest dose activity, negative = inhibition, most hits filed as inhibitors; hit rate 1.2% among 410,000; AID 588855; further: potency means the concentration at half of the fitted maximal effect; on the % scale 0 is the no-effect control and ±100 the full control effect; nearly all actives have a fitted effect of over 65% in size
#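 Inhibition of TGF-beta-driven CAGA-GFP reporter expression in HEPG2 cells is measured by cellular GFP fluorescence after 18 h stimulation with 500 pg/mL recombinant TGF-beta in 1% FBS medium at 37 degrees C.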
# TDP1 cell noCPT = qHTS for Inhibitors of human tyrosyl-DNA phosphodiesterase 1 (TDP1): qHTS in cells in absence of CPT | DT40 Tdp1-/- hTDP1 cells, no CPT, ATP luminescence, 48 h | Potency, µM (titrated, usually from 46.2 µM), for the others: top-dose activity change, negative = growth inhibition, actives largely listed as inhibitors | hit rate 15% among 420,000 | AID 686978, 2013; further: potency means the concentration at half of the fitted maximal effect; on the % scale 0 is the no-effect control and ±100 the full control effect; nearly all actives have a fitted effect of over 55% in size
#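 Readout: luminescence from CellTiter-Glo after 30 min in the dark at RT. Cells: DT40 Tdp1-/- with stable hTDP1, 400/well. Exposure: compounds alone, ≥48 hr, 37 °C.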
# IL-1B inflam inh = blocks inflammasome-driven IL-1 beta release; hit rate 4.7% among 360,000; activity change, % at 57.5 µM; THP-1 LPS/ATP IL-1B secretion, AlphaLISA, 16 h; hits give low values; in the data active means activity change below about -50%; inconclusive means mostly about -30% to -49%; further: on the % scale 0 is the no-effect control and ±100 the full control effect
#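 THP-1 cells pretreated 1 hr with compounds (up to 57.5 uM final), then stimulated with LPS (250 ng/mL final) plus ATP (1.25 mM final); secreted IL-1B measured by AlphaLISA after 16 hr, decreased signal indicating inhibition.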
# DT40 TDP1 CPT = growth inhibition of DT40 Tdp1-/-;hTDP1 cells with camptothecin (screen for TDP1 inhibitors) | AID 686979 | hit rate 12% among 420,000 | chicken DT40 Tdp1-/-;hTDP1 cells + 20 nM CPT, ATP luminescence, 48 h | Potency, µM (highest dose often 46.2 µM), without a hit: top-dose activity change, negative = growth inhibition, most hits filed as inhibitors; further: potency means the concentration at half of the fitted maximal effect; on the % scale 0 is the no-effect control and ±100 the full control effect; nearly all actives have a fitted effect of over 55% in size
#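 Chicken DT40 Tdp1-/- cells stably complemented with human TDP1 were seeded at 400 cells/well in medium containing 20 nM camptothecin, exposed to pin-transferred compounds, and grown at 37 °C for at least 48 hr. Viability was read as ATP luminescence.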
# HepG2 viability = kills HepG2 cells in TGF-b inhibitor counter-screen; HepG2 CAGA-GFP viability, ATP luminescence, 18 h; Potency, µM (doses to about 46.1 µM), without a hit: at the top dose activity change, negative = cytotoxicity, most hits filed as cytotoxic; hit rate 0.76% among 410,000; AID 588856; further: potency means the concentration at half of the fitted maximal effect
#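 HepG2 CAGA-GFP cells (1000/well, DMEM with 1% FBS) received compound, then TGF-beta at 500 pg/mL final, and were incubated 18 hours at 37 degrees C. Viability was read by CellTiter-Glo luminescence. Media-only wells were set as complete cell-killing and DMSO as no toxicity.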
# TDP1 block = blocks human tyrosyl-DNA phosphodiesterase 1 | Potency, µM (highest dose often 130 µM), for inactives: at the highest dose activity change, negative = inhibition, actives largely listed as inhibitors | Q9NUW8 | recombinant TDP1, AlphaScreen DNA substrate cleavage | hit rate 0.28% among 350,000; further: potency means the concentration at half of the fitted maximal effect; on the % scale 0 is the no-effect control and ±100 the full control effect; nearly all actives have a fitted effect of over 40% in size
# Target sequence (Q9NUW8 whole entry, looked up): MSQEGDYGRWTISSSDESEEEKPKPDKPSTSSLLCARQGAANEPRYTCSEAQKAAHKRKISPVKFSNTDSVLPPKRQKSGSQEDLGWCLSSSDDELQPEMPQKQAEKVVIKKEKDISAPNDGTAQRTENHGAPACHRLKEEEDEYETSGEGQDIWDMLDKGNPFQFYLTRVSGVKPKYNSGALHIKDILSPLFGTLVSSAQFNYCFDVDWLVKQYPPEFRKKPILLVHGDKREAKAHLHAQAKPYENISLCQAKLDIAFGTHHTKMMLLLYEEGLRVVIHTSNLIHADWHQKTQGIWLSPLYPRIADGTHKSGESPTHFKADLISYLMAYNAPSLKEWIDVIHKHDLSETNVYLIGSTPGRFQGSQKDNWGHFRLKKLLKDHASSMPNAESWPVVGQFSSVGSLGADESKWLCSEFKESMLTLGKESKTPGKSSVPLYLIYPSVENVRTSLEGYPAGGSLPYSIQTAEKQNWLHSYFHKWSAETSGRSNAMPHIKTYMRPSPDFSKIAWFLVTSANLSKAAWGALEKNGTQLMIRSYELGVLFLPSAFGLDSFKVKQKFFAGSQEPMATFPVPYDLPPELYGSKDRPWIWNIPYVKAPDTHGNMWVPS
#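 Recombinant human Tdp1 (E. coli-expressed, 1 nM final) preincubated with compounds 15 min at room temperature, then 5'-biotin/3'-phosphotyrosine-FITC DNA substrate (15 nM final) added for 5 min. AlphaScreen beads (10 ug/ml final) added 10 min; cleavage lowers signal.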
# Active calls of the source: *; ? = inconclusive; . = no result given; [ ] = dose if it differs, or a comment. Unless noted, the call rests on the fitted dose curve; in most records, active means well fitted curve in the direction sought with a large enough effect; inconclusive means small, poorly fitted or top-dose-only effect, or another doubt; inactive means no such curve, though single readings can be large; an effect the other way counts as inactive or inconclusive.
SMILES,TGFb inhibitor,TDP1 cell noCPT,IL-1B inflam inh,DT40 TDP1 CPT,HepG2 viability,TDP1 block
Cc1cccc(-n2ncc3c(NC4CCCC4)ncnc32)c1,47.1%,-52.1%,.,20.6µM*,-6.1%,7.8%
COC(=O)c1sc2cccc(F)c2c1S(=O)(=O)N1CCN(c2cccc(OC)c2)CC1,?,?,.,?,-36.9%,5.8%
Cc1ccc(NC(=O)N2CCc3cc(S(=O)(=O)N4CCC(C)CC4)ccc32)cc1F,.,?,.,?,-4.2%,-1.0%
O=C(NC1CC(=O)N(c2ccccc2)C1)c1ccc(S(=O)(=O)N2CCCCC2)cc1 (configuration not stated),0.6%,-20.8%,.,-24.8%,-8.1%,0.0%
O=C(C[C@H]1C[C@H](C(=O)N2CCOCC2)[C@@]2(CCC3CCCC3)c3[nH]c4ccc(Cl)cc4c3CCN2C1=O)NCCCn1ccnc1,11.2µM*,?,-58.7*,?,-82.3%,2.9%[56.1 µM]
CCC(C)(C)n1nnnc1C(c1ccc2ncccc2c1)N1CCCC(C)C1 (configuration not stated),-0.5%,11.2µM*,-18.4,-22.2%,-20.7%,4.9%
Cc1cc(C)cc(NC(=O)Nc2nnc(N(C)C3CCCCC3)s2)c1,3.0%,?,.,14.6µM*,-0.1%,5.7%
COc1cc(OC)cc(-n2nnc(-c3nc(-c4ccccc4Cl)no3)c2N)c1,7.3%,?,.,?,-13.5%,-12.8%
CC(C)(C)NC(=O)C(c1ccco1)N(C(=O)Cn1nnc(-c2ccc(F)cc2)n1)c1cccc(F)c1 (configuration not stated),-9.0%,20.6µM*,-3.6,?,-1.7%,5.4%[56.1 µM]
Cc1cccc(C)c1NC(=O)N1CCCCCCC1,0.3%,-11.1%,7.3,-0.9%,-33.8%,-3.5%
O=C(O)c1cc(S(=O)(=O)NC(Cc2c[nH]c3ccccc23)C(=O)O)ccc1Cl (configuration not stated),2.1%,-16.6%,13.7,-1.8%,-10.7%,.
CC1=C(c2ccc(Cl)cc2)S(=O)(=O)N=C1N1CCN(c2cccc(C)c2)C(C)C1 (configuration not stated),-3.6%,5.17µM*,.,5.17µM*,-14.2%,5.7%
COc1ccc(NC(=O)Cn2c(C)c3cnn(-c4ccccc4)c(=O)c3c2C)c(OC)c1,?,-18.1%,.,-17.6%,-10.4%,5.1%
Cc1cc(C(=O)NC2CCCc3c2cnn3-c2ccc(C)c(C)c2)no1 (configuration not stated),-22.0%,?,23.2,14.6µM*,-31.8%,2.0%
COc1ccc(-c2nc3cnc(N4CCOCC4)nc3n(C[C@H]3CCCO3)c2=O)cc1,.,27.7%,.,4.1%,.,.
COc1cccc(NC(=O)CN(C)C(=O)c2cc(-c3ccc(F)cc3)nc3ccccc23)c1,-12.8%,?,-61.8*,?,-27.7%,0.4%
Cn1nc(-c2ccccc2F)c2cc(C(=O)NCc3ccc(Cl)cc3)sc21,?,16.4µM*,.,?,-16.5%,3.8%
COc1ccc2[nH]c3c(c2c1)CCN1C(=O)N([C@@H](C)C(=O)NC2CC2)C(=O)[C@]31C,70.6%,?,10.1,-25.6%,38.3%,.
COCC(=O)N1CCC(Oc2ccc(C(=O)N3CCN(C)C[C@@H]3C(C)C)cc2)CC1,-4.6%,-4.6%,6.0,15.2%,-6.0%,.
Nc1nc(N)nc(-c2ccc([N+](=O)[O-])o2)n1,0.0%,23.1µM*,-11.6,?,-19.3%,.
CCOc1ccc(N2CC(C(=O)Nc3cc(S(=O)(=O)N4CCCCC4)ccc3C)CC2=O)cc1 (configuration not stated),?,?,-1.9,?,-2.2%,-0.1%
CCOC(=O)C1CCCN(S(=O)(=O)c2ccc3c4c2CC(=O)N4CC(C)S3)C1 (configuration not stated),?,18.4µM*,15.8,?,-100.6%,.
CCn1cc(C(=O)N[C@H](C)c2ccccc2)c(=O)c2cc(F)c(N3CCN(C)CC3)cc21,?,?,-74.3*,?,-31.8%,3.9%
OB(O)c1csc2ccccc12,0.1%,11.2µM*,.,-4.2%,-29.2%,-0.9%
CCOc1ccc(S(=O)(=O)c2c[nH]c3ccccc3c2=O)cc1,0.0%,?,-2.7,-29.5%,9.5%,3.8%
SMILES,TGFb inhibitor,TDP1 cell noCPT,IL-1B inflam inh,DT40 TDP1 CPT,HepG2 viability,TDP1 block
CC(C)(C)c1ccccc1OCC(O)CN1CCN(c2ccccn2)CC1 (configuration not stated),?,?,-8.9,16.4µM*,-63.9%,.
Cc1cc2ccccc2n1CCNC(=O)c1ccccc1F,0.0%,16.4µM*,.,?,-26.5%,5.0%
C[C@@H]1CN([C@@H](C)CO)C(=O)CCCn2nncc2CO[C@H]1CN(C)Cc1ccc(Oc2ccccc2)cc1,-25.3%,16.4µM*,-25.4,?,-42.4%,.
CCc1ccccc1N1C(=O)C2C3C=CC(CC3)C2C1=O (configuration not stated),2.7%,-2.5%,11.6,-13.5%,22.2%,.
CCOC(=O)c1c(C)oc2c(Cl)cc(NS(=O)(=O)c3ccc(Cl)c(C)c3)cc12,?,25.9µM*,.,?,-94.5%,.
COc1ccc(NC(=O)CCSc2ccc(C)cc2)cc1S(=O)(=O)Nc1ccccc1Cl,0.0%,13µM*,24.5,?,11.0%,2.7%
O=C(NCCc1ccccc1)c1cc(-c2cccc(Cl)c2)on1,2.7%,-4.9%,.,-14.2%,-14.2%,1.8%
COc1ccc(NC(=O)c2cc(C(C)=O)n3ccccc23)cc1,-1.0%,?,.,-60.8%,-29.1%,0.0%
O=C(Cc1cccc(NC(=O)C2CCCN(C(=O)C3CCC3)C2)c1)Nc1ccc(C(=O)N2CCCCC2)cc1 (configuration not stated),-1.1%,-9.6%,-4.8,?,0.0%,.
O=C(COc1ccccc1C(=O)Nc1cccnc1)Nc1ccc(Br)cc1,3.0%,?,.,?,3.7%,.
CCC(C)(CN(C)C)OC(=O)c1ccccc1 (configuration not stated),.,-16.8%,12.4,-13.5%,-1.3%,.
CCCCNC(=O)c1cc(-c2ccc(F)cc2)on1,5.5%,?,41.5,13µM*,-11.7%,3.9%[56.1 µM]
CCc1ccc(NC(=O)c2sc3nc(C)c(Cl)c(C)c3c2NC(=O)c2ccccc2OC)cc1,20.4%,.,.,.,-12.9%,0.6%
O=C(CCc1nnc2n(Cc3ccc(Cl)cc3)c(=O)c3ccccc3n12)N1CCN(c2ccccn2)CC1,16.5%,20.6µM*,.,20.6µM*,2.3%,-4.3%
CCCCCCCCN1[C@@H](CC(C)=O)c2ccc(/C=C/C(C)=O)cc2S1(=O)=O,?,5.62µM*,.,3.98µM*,-16.4%,.
COc1ccc(S(=O)(=O)N(CC(=O)NC2CCCCC2)c2ccc(F)cc2)cc1,18.0%,-20.3%,5.6,-15.3%,-21.2%,0.5%
O=[N+]([O-])c1cc(C(F)(F)F)ccc1NCCCCNS(=O)(=O)c1ccc(Cl)cc1,?,14.6µM*,-56.2*,13µM*,10µM*,6.9%

# Screening data (PubChem)
